TDP1 cell CPT: qHTS for Inhibitors of human tyrosyl-DNA phosphodiesterase 1 (TDP1): qHTS in cells in presence of CPT | chicken DT40 Tdp1-/-;hTDP1 cells + 20 nM CPT, ATP luminescence, 48 h | Potency, µM (titrated, usually from 46.2 µM), for inactives: top-dose activity change, negative = growth inhibition, usual class: inhibitors | 420,000 compounds, 12% hits | AID 686979, 2013; further: potency means the concentration at half of the fitted maximal effect; nearly all actives have a fitted effect of over 55% in size
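Chicken DT40 Tdp1-/- cells complemented with human TDP1, 400 cells/well, exposed to compounds plus 20 nM camptothecin for at least 48 h at 37 C; viability read as ATP content by CellTiter-Glo luminescence.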
12-LOX inh: Primary qHTS assay for inhibitors of human arachidonate 12S-lipoxygenase (ALOX12): Round 2. Potency, µM (titrated, usually from 108 µM), inactives show at the top dose activity change, negative = inhibition, hits mostly inhibitors. 580,000 compounds, 1.1% hits. AID 1671190, 2021. purified 12hLO, xylenol orange hydroperoxide absorbance; further: potency means the concentration at half of the fitted maximal effect
Target sequence (P18054 whole entry, looked up): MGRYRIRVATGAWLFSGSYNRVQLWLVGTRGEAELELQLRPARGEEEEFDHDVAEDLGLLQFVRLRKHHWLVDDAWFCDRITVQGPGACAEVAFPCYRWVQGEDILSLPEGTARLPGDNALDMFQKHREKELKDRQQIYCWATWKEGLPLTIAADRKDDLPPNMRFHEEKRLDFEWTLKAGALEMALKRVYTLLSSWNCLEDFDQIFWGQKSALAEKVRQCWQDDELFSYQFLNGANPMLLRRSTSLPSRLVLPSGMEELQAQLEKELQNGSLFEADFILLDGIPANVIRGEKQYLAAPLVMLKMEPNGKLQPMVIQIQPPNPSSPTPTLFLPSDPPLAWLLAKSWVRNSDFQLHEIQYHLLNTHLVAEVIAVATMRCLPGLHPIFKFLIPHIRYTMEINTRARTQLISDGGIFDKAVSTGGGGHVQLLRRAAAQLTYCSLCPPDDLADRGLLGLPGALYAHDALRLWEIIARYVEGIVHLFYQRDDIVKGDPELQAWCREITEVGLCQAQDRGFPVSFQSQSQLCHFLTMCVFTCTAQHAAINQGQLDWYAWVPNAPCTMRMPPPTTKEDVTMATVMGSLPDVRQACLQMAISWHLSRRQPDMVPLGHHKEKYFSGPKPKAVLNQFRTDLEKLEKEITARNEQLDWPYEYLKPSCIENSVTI
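Purified human 12hLO (150 nM final) in 25 mM Hepes, 0.01% Triton X-100, pH 7.0 was preincubated 15 min at room temperature with compound. Then 40 uM arachidonic acid was added, 30 min. Hydroperoxide was read by Fe-XO absorbance ratio 573/405 nm.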
HT1080 IDH1KD tx: qHTS for induction of synthetic lethality in tumor cells producing 2HG: qHTS for the HT-1080-IDH1KD cell line. Potency, µM (doses to about 46.1 µM), for the others: at the top dose activity, negative = toxicity, usual class: cytotoxic. 360,000 compounds, 2% hits. HT-1080 IDH1 knockdown viability, ATP luminescence, 48 h. AID 686971, 2013;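 further: potency means the concentration at half of the fitted maximal effect; 0% = DMSO wells and -100% = cell-free medium wells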
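HT-1080-IDH1KD cells (IDH1 knocked down), 750/well in RPMI with 5% FBS, treated with compound 48 h at 37 degrees C. Viability by CellTiter-Glo luminescence, normalised to DMSO and no-cell wells; concentration-response curves classed.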
HT1080-NT tox: qHTS for induction of synthetic lethality in tumor cells producing 2HG: qHTS for the HT-1080-NT fibrosarcoma cell line | 360,000 compounds, 1.6% hits | Potency, µM (series often up to 46.1 µM), for inactives: top-dose activity, negative = less viability, most hits filed as cytotoxic | HT-1080-NT fibrosarcoma viability, CellTiter-Glo ATP luminescence, 48 h | AID 686970, 2013;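 further: NT is the 2HG producing partner of a matched IDH1 knockdown line; potency means the concentration at half of the fitted maximal effect; 0% = DMSO-treated cells and -100% = media-only wells without cells; nearly all actives have a fitted effect of over 55% in size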
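Toxicity toward the 2HG-producing NT line was scored as %Activity, normalised to DMSO and no-cell wells, from CellTiter-Glo luminescence after 48 hours' treatment.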
IL1B secr inh: qHTS for Inhibitors of Inflammasome Signaling: IL-1-beta AlphaLISA Primary Screen; AID 743279, 2014; THP-1 LPS/ATP IL-1B secretion, AlphaLISA, 16 h; hits give low values; 360,000 compounds, 4.7% hits; activity change, % at 57.5 µM; in the data active means activity change below about -50%; inconclusive means mostly about -30% to -49%
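Secreted IL-1B measured by AlphaLISA bead assay after 16 h compound exposure of THP-1 cells; compounds (final up to 57.5 uM) added 1 h before LPS (250 ng/mL) and ATP (1.25 mM) stimulation; lower signal means less secretion.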
TDP1 cell noCPT: qHTS for Inhibitors of human tyrosyl-DNA phosphodiesterase 1 (TDP1): qHTS in cells in absence of CPT. Potency, µM (titrated, usually from 46.2 µM), without a hit: at the highest dose activity change, negative = growth inhibition, actives largely listed as inhibitors. DT40 Tdp1-/- hTDP1 cells, no CPT, ATP luminescence, 48 h. 420,000 compounds, 15% hits; further: potency means the concentration at half of the fitted maximal effect; nearly all actives have a fitted effect of over 55% in size
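Luminescent ATP content (CellTiter-Glo) served as the growth readout. Knockout chicken DT40 cells expressing human TDP1 were exposed to compounds without camptothecin for a minimum 48 hr at 37 °C.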
An asterisk follows results filed as active; [ ] = dose if it differs, or a comment. Shown is part of a subset that was picked to be rich in hits. Unless noted, the call rests on the fitted dose curve; in most records, active means well fitted curve in the direction sought with a large enough effect; inconclusive means small, poorly fitted or top-dose-only effect, or another doubt; inactive means no such curve, though single readings can be large; an effect the other way counts as inactive or inconclusive. Unless noted, on the % scale 0 is the no-effect control and ±100 the full control effect.

For Cc1nc(CN2CCCC(CCc3ccccc3C(F)(F)F)C2)no1 (stereo unspecified) the results were 12-LOX inh 31%.
Screening COc1cccc(NC(=O)CN(C)C(=O)c2ccccn2)c1 returned TDP1 cell CPT 16%, 12-LOX inh 2%, HT1080 IDH1KD tx 0%, HT1080-NT tox 4%, IL1B secr inh 22 and TDP1 cell noCPT 7%.
`O=C(O)c1cccc(NC(=O)c2cccc(S(=O)(=O)N3CCCCC3)c2)c1` gave TDP1 cell CPT 7%, 12-LOX inh 0%, HT1080 IDH1KD tx -21%, HT1080-NT tox 3%, IL1B secr inh -1 and TDP1 cell noCPT -8%.
`CCOC(=O)N1CCC(Nc2ncnc3c2cnn3-c2ccccc2)CC1` gave TDP1 cell CPT inconclusive, 12-LOX inh 10%, HT1080 IDH1KD tx 12%, HT1080-NT tox 2%, IL1B secr inh -9 and TDP1 cell noCPT 11µM*.
Screening CCc1cccc(NC(=O)c2cc3c(=O)[nH]c4ccccc4c3n2C)c1 returned TDP1 cell CPT inconclusive, 12-LOX inh -20% and TDP1 cell noCPT 18µM*.
Cc1ccc(NC(=S)NNC(=O)c2ccc(N3CCOCC3)c([N+](=O)[O-])c2)cc1C was read as TDP1 cell CPT -15%, 12-LOX inh inconclusive, HT1080 IDH1KD tx 9%, HT1080-NT tox 7%, IL1B secr inh -26 and TDP1 cell noCPT -28%.
Screening O=C(/C=C/c1ccco1)NC(=S)Nc1ccccc1O returned TDP1 cell CPT inconclusive, 12-LOX inh inconclusive, HT1080 IDH1KD tx -30%, HT1080-NT tox -30%, IL1B secr inh -19 and TDP1 cell noCPT 18µM*.
Screening CCOc1ccc(NC(=O)CC2C(=O)N(c3ccccc3)C(=O)N2Cc2cccc(OC)c2)cc1 (stereo unspecified) returned TDP1 cell CPT 10µM*, 12-LOX inh inconclusive and TDP1 cell noCPT 21µM*.
CCOC(=O)C1(CCCc2ccccc2)CCN(C(=O)CCc2cnn(C)c2)CC1 was read as TDP1 cell CPT inconclusive, 12-LOX inh -5%, HT1080 IDH1KD tx -19%, HT1080-NT tox -15%, IL1B secr inh 0 and TDP1 cell noCPT inconclusive.
Screening O=C1C=CC(=O)N1c1ccc2c(c1)C(NC(=O)C(F)(F)F)c1ccccc1-2 (stereo unspecified) returned TDP1 cell CPT 1.3µM*, 12-LOX inh inconclusive, HT1080 IDH1KD tx inconclusive, HT1080-NT tox 0%, IL1B secr inh -81* and TDP1 cell noCPT 1.8µM*.
`O=C(Cc1cccc([N+](=O)[O-])c1)Nc1ccccc1` gave TDP1 cell CPT 5%, 12-LOX inh inconclusive, HT1080 IDH1KD tx 1%, HT1080-NT tox 2%, IL1B secr inh -7 and TDP1 cell noCPT 2%.
O=C(Oc1cccc2cccnc12)c1cccs1 was read as TDP1 cell CPT 0.92µM*, 12-LOX inh inconclusive, HT1080 IDH1KD tx 6.5µM*, HT1080-NT tox 15µM*, IL1B secr inh 123 and TDP1 cell noCPT 0.82µM*.
For COCc1ccc(-c2c(-c3ccc(OC)cc3)oc(=O)c3cc(OC)c(OC)cc23)cc1 the results were TDP1 cell CPT inconclusive, 12-LOX inh -9%, HT1080 IDH1KD tx -15%, HT1080-NT tox -10%, IL1B secr inh 28 and TDP1 cell noCPT 23µM*.
Screening O=C(Cc1ccc(Cl)cc1)NCC(=O)N1CCN(c2ccccc2)CC1 returned TDP1 cell CPT 29µM*, 12-LOX inh -1%, HT1080 IDH1KD tx inconclusive, HT1080-NT tox inconclusive, IL1B secr inh 0 and TDP1 cell noCPT 23µM*.
For O=C1CCN(C(=O)COc2ccc(Cl)cc2Cl)c2ccccc2N1 the results were 12-LOX inh 1%.
COc1cccc(C(=O)N/N=C/C(Br)=C/c2ccccc2)c1 was read as TDP1 cell CPT 1.8µM*, 12-LOX inh 1%, HT1080 IDH1KD tx 12µM*, HT1080-NT tox inconclusive, IL1B secr inh -75* and TDP1 cell noCPT 2.9µM*.
For COc1ccc(Br)cc1/C=N/NC(=O)Cn1nnnc1N the results were TDP1 cell CPT inconclusive, 12-LOX inh 191%, HT1080 IDH1KD tx -20%, HT1080-NT tox -5%, IL1B secr inh 29 and TDP1 cell noCPT inconclusive.
Cc1cccc(N2CCN(C(=O)CSCc3ccc(F)cc3)CC2)c1C was read as TDP1 cell CPT inconclusive, 12-LOX inh -23% and TDP1 cell noCPT inconclusive.
Screening CCOc1ccc(-c2nnc3ccc(SCC(=O)N4CCCCC4)nn23)cc1 returned TDP1 cell CPT -7%, 12-LOX inh -26%, HT1080 IDH1KD tx 5%, HT1080-NT tox 2%, IL1B secr inh -1 and TDP1 cell noCPT -26%.
For CCOc1ccccc1NC(=O)c1cc(CC(C)C)oc1C the results were TDP1 cell CPT 23µM*, 12-LOX inh 0%, HT1080 IDH1KD tx 6%, HT1080-NT tox 7%, IL1B secr inh 22 and TDP1 cell noCPT 23µM*.
For CCc1ccc2[nH]c3nc(SCc4nnc(-c5ccc(C)cc5)o4)nnc3c2c1 the results were TDP1 cell CPT inconclusive, 12-LOX inh 0%, HT1080 IDH1KD tx 9%, HT1080-NT tox 11%, IL1B secr inh 26 and TDP1 cell noCPT inconclusive.
COc1ccccc1C1=NS(=O)(=O)N(C)C(C(=O)Nc2cccc(O)c2)=C1 was read as 12-LOX inh -41%.
Screening CCCN1C(=O)c2ccccc2NC1c1ccc(Cl)c(Cl)c1 (stereo unspecified) returned TDP1 cell CPT inconclusive, 12-LOX inh inconclusive, HT1080 IDH1KD tx -2%, HT1080-NT tox 0%, IL1B secr inh -1 and TDP1 cell noCPT inconclusive.
For COc1cc(OC)cc(C(=O)NC2CCN(c3cc(C(F)(F)F)ncn3)CC2)c1 the results were 12-LOX inh 20%.
`O=C(Cc1ccccc1)NCC(=O)N1CCN(c2ccc(F)cc2)CC1` gave TDP1 cell CPT -22%, 12-LOX inh 1%, HT1080 IDH1KD tx 0%, HT1080-NT tox 2%, IL1B secr inh 47 and TDP1 cell noCPT inconclusive.
Screening Cc1ccc(C)c(NC(=S)NNC(=O)c2sccc2C)c1 returned TDP1 cell CPT -9%, 12-LOX inh 24%, HT1080 IDH1KD tx inconclusive, HT1080-NT tox 8.9µM*, IL1B secr inh 17 and TDP1 cell noCPT -11%.
For O=C(CN1CCCCC1)Nc1ccc(NC(=O)c2ccc(Cl)cc2)cc1Cl the results were TDP1 cell CPT 13µM*, 12-LOX inh 0%, HT1080 IDH1KD tx -1%, HT1080-NT tox -11%, IL1B secr inh -2 and TDP1 cell noCPT 26µM*.

Source: PubChem BioAssay
